In PubChem BioAssay (NCI) one finds growth data, which are given here for 40 compounds.

Where “and” joins values, the source holds several entries; their conditions need not be identical. Equal values may be shown once. This is part of a sample that, as a whole, favours compounds with a hit. Of some 83,000 tested, about 20% had one in any assay.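 Cells were grown in 96-well plates and exposed to the test compound at a single concentration for 48 hours; results are reported as percent growth, with values below 10 considered active.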 Calls of active or inactive are those of the source.

The test relates to MDA-MB-468 breast. As to the kind of experiment: NCI-60 one-dose screen, 48 h (100 = growth as untreated, 0 = no growth, -100 = all killed). Conditions: 10 µM unless noted.
As for `CC1=C(/C=C/C(C)=C/C=C/C(C)=C/C(=O)Nc2ccc(O)cc2)C(C)(C)CCC1`, the growth is 30.1% (inactive). Regarding `COC(=O)c1c2c(n3ccc(C)cc13)C(=O)c1ccccc1C2=O`, the growth is 86.3% (inactive). For `Cc1ccc(/C=C/C(=O)c2cccc(OCCCOc3cccc(C(=O)/C=C/c4ccc(C)cc4)c3)c2)cc1`, the growth is 89.9% (inactive). For the compound `COC(=O)/C(CCC=C(C)C)=C1\[C@@H](OC(C)=O)C[C@@]2(C)[C@H]1C[C@@H](O)[C@H]1[C@@]3(C)CC[C@H](NCCCNCCCCNCCCN)[C@@H](C)[C@@H]3CC[C@@]12C`, the growth was 78.5% (inactive).

For `O=C(O/C(=C/c1ccccc1)C(F)(F)F)c1ccccc1`, the growth is 109% (inactive).

For the compound `COc1cc(C(=O)N/N=C/c2ccc(N(C)C)cc2)cc(OC)c1OC`, the growth was -12.5% (active). In the case of `COc1cc2nc(Cl)nc(Nc3cccc(C(=O)/C=C/c4ccccc4)c3)c2cc1OC`, the growth was 68.9% (inactive). In the case of `N=C(N)c1ccc(-c2ccc(-c3ccc(Cl)cc3Cl)o2)cc1` it was -84.4% (active); in that of `Nc1c(C(=O)Nc2ccccc2)sc2nc3c(cc12)CCCCC3`, -9.1% (active); in that of `CCC(C)CC(C)C(=O)c1c(O)ccn(O)c1=O` (stereo not given), 13.8% (inactive).

Take `CN(C)c1ccc(C(=S)c2ccc(N(C)C)cc2)cc1`: the growth was -12.3% (active). Turning to `C=C(C)[C@@H]1CC[C@]2(C(=O)O)CC[C@]3(C)[C@H](CC[C@@H]4[C@@]5(C)CCC(N)C(C)(C)[C@@H]5CC[C@]43C)[C@@H]12` (stereo not given in full), the growth was -23.2% (active).

For `CN1CCN(c2ccc(-c3ccc4ncc(C#N)c(Nc5ccc(F)c(Cl)c5)c4c3)cc2)CC1`, the growth was 1.52% (active). In the case of `O=C(/C=C/c1cccc(Cl)c1)OCc1ccc2cc1OCC#C/C=C\C#CCO2` it was 79.2% (inactive); in that of `CC1(C)CC[C@]2(CO)CC[C@]3(C)C(=CC[C@@H]4[C@@]5(C)CCNCC(C)(C)[C@@H]5CC[C@]43C)[C@@H]2C1`, -33.1% (active). For the compound `O=C(NOC[C@H](O)CO)c1ccc(F)c(F)c1Nc1ccc(I)cc1F`, the growth is 106% (inactive).

Consider `COc1ccc(CNc2c3ccccc3nc3ccccc23)cc1OC`, for which the growth was -22.7% (active). In the case of `COc1ccc2oc(=O)cc(-c3nc4ccc(N)cc4[nH]3)c2c1` it was 83.9% (inactive); in that of `CCCCCNCCCCCNc1cc(OC)cc2cccnc12`, 45.3% (inactive). For `CS(=O)(=O)Nc1cc(-c2ccc3ncnc(Nc4ccc(F)c(Cl)c4)c3c2)ccc1Cl`, the growth is -32% (active). On to `CC(=O)N=c1ccc2nc3c(cc(N)c4ccccc43)oc-2c1`, for which the growth is -44.5% (active). Turning to `CCCSc1ccc2nc(NC(=O)OC)[nH]c2c1`, the growth was -7.05% (active). Turning to `Cc1cc(N2CCN(c3ccnc4cc(Cl)ccc34)CC2)nc(N2CCOCC2)n1`, the growth was 68.7% (inactive).

Regarding `NS(=O)(=O)c1ccc(CCNC(=O)/C=C/c2ccc(Cl)cc2)cc1`, the growth was 103% (inactive).

With `C=C(CNCCO)[C@@H]1CC[C@]2(CO)CC[C@]3(C)[C@H](CC[C@@H]4[C@@]5(C)CCC(NCCO)C(C)(C)[C@@H]5CC[C@]43C)[C@@H]12` (stereo not given in full), the growth was 51% (inactive). For `CN1C(=O)/C(=C/C=C/c2ccco2)SC1=S`, the growth was 5.83% (active). For the compound `Clc1ccc2c(N3CCN(c4ccnc(NC5CCCCC5)n4)CC3)ccnc2c1`, the growth is 29.4% (inactive). Turning to `CCOS(=O)(=O)c1c(C(C)C)cc(C(C)C)cc1C(C)C`, the growth was 102% (inactive). With `COc1cc(N2C(=O)[C@H](O)C2c2ccc(SC)cc2)cc(OC)c1OC` (stereo not given in full), the growth was 3.3% (active).

Regarding `Cc1cc(N2CCN(CC(=O)Nc3ccc4c(ccn4Cc4ccccc4)c3)CC2)nc(N2CCOCC2)n1`, the growth is 67% (inactive).

`CCOC(=O)Nc1nc2ccccc2[nH]1`: the growth was 99.4% (inactive) and 26.8% (inactive). In the case of `O=C(Nc1ccc(CN2CCOCC2)cc1)c1[nH]ncc1Nc1ncnc2sccc12`, the growth is -25.6% (active).

For the compound `Nc1ccc(Cl)c(S(=O)(=O)O)c1`, the growth was 99.3% (inactive). On to `Fc1c[c-]c(-c2ccccn2)c(F)c1.Fc1c[c-]c(-c2ccccn2)c(F)c1.[Cl][Pt+].[Cl][Pt+].c1ccc([PH+](C[PH+](c2ccccc2)c2ccccc2)c2ccccc2)cc1`, for which the growth is -2.28% (active).

As for `Nc1c2ccccc2nc2ccccc12`, the growth is -45.4% (active) and 2.95% (active) and 23% (inactive). In the case of `C1CN(CC2CCC(CN3CCOCC3)O2)CCO1` (stereo not given) it was 102% (inactive). On to `CC1=C[C@@H]2c3c(c(O)c(O)c4oc5cc(O)cc(O)c5c(=O)c34)[C@@H](c3cc(O)c(O)c4oc5cc(O)cc(O)c5c(=O)c34)[C@@H]2C(C)(C)C1`, for which the growth was -19.5% (active). In the case of `CCOC(=O)[C@@H]1CSC(CC)=C(C(=O)O)N1` it was 113% (inactive). In the case of `S=c1nc2[nH]c3ccccc3c2n[nH]1` it was 109% (inactive); in that of `Cc1ccccc1NC(=O)Cc1csc2[n+]1C(=O)/C(=C/c1ccc([N+](=O)[O-])cc1)S2`, 116% (inactive).
